Measurements taken from PubChem BioAssay.
The source made the active and inactive calls.

Assays:
[1] = A549 cell viability effects, profiling panel, calcein-AM fluorescence, 48 h, basal (AID 1162); conditions: higher = more signal
[2] = adipocyte viability effects, profiling panel, cell-based, 3T3-L1 adipocytes, calcein-AM fluorescence, 48 h, basal (AID 1163); conditions: 3T3-L1 adipocytes viability, higher = more signal
[3] = HepG2 cell viability effects, profiling panel, calcein-AM fluorescence, 48 h, basal (AID 1164); conditions: higher = more signal
[4] = MM1S cell viability effects, profiling panel, calcein-AM fluorescence, 48 h, basal (AID 1165); conditions: higher = more signal;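 also: viability of MM1S multiple myeloma cells under basal unstimulated conditions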
[5] = basal RPMI8226 viability, no added stimulus, profiling panel, cell-based, calcein-AM fluorescence, 48 h, PK04 Diversity Set (AID 1166); conditions: RPMI8226 myeloma viability, higher = more signal;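 also: cells grown under basal conditions without added stimulus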
[6] = basal HepG2 mitochondrial membrane potential changes, profiling panel, cell-based, JC-1 fluorescence, 24 h, 100 nL compound (AID 1167); conditions: higher = more signal
[7] = basal 3T3-L1 adipocyte mitochondrial potential changes, profiling panel, cell-based, JC-1 fluorescence, 3T3-L1 adipocytes, 24 h, 100 nL compound (AID 1168); conditions: JC-1 mitochondrial fluorescence, higher = more signal, called active from +8 up or from −8 down
[8] = basal RPMI8226 mitochondrial membrane potential changes, profiling panel, cell-based, JC-1 fluorescence, 24 h, 100 nL compound (AID 1169); conditions: RPMI8226 myeloma, JC-1 mitochondrial potential fluorescence, higher = more signal
[9] = basal MM1S mitochondrial membrane potential changes, profiling panel, cell-based, JC-1 fluorescence, 24 h, 100 nL compound (AID 1170); conditions: higher = more signal
[10] = A549 lung cancer cell viability effects, profiling panel, resazurin fluorescence, 24 h, PK04 Diversity Set (AID 1171); conditions: higher = more signal, called active from +8 up or from −8 down
Also: test concentration not given here.

Compound | z-score [1] | z-score [2] | z-score [3] | z-score [4] | z-score [5] | z-score [6] | z-score [7] | z-score [8] | z-score [9] | z-score [10]
CC(C)=CCCC(C)=CCON=C1C[C@@H](O)[C@@H](O)[C@@H]2[C@@H]3C(=O)N(C[C@@H]4CCCO4)C(=O)[C@@H]3CC[C@@H]12 | 0.113 | -0.833 | -0.315 | 0.182 | -0.0114 | -1.31 | 0.729 (inactive) | -0.495 | -0.761 | 0.0805 (inactive)
O=C1C2=CC[C@H]3C(=O)N(Cc4ccc5c(c4)OCO5)C(=O)[C@H]3[C@H]2[C@H](O)[C@@H]2O[C@H]12 | -0.227 | 0.447 | 0.162 | 0.351 | -0.196 | -0.275 | 0.00654 (inactive) | -0.223 | -0.398 | -0.763 (inactive)
COc1ccc(O[C@H]2C=C[C@@H](c3ccccc3)O[C@@H]2COC(=O)CCC(C)=NO[C@H](C)c2cn([C@@H]3COC[C@H]3O)nn2)cc1 | -1.24 | -0.547 | -1.22 | -0.913 | -1.22 | -1.63 | -1.03 (inactive) | 0.923 | -1.25 | 1.47 (inactive)
CO[C@H]1COC(=O)[C@@H]2CCCN2C(=O)[C@@H](C)COC(=O)CC=C[C@@H]1C | 0.12 | -0.142 | -0.364 | -0.122 | 0.358 | 0.00983 | -0.418 (inactive) | 0.604 | 0.0689 | 0.314 (inactive)
CO[C@H]1O[C@H](CO)[C@@H](OC(=O)Nc2ccc3c(c2)OCO3)[C@H](OC(=O)Nc2ccccc2-c2ccccc2)[C@@H]1OC(=O)Nc1ccccc1-c1ccccc1 | -0.89 | -0.0426 | -0.251 | -0.624 | -0.775 | -0.121 | 1.34 (inactive) | -1.11 | 0.481 | -1 (inactive)
COc1ccc([Si](C)(C)[C@H]2[C@H](CC(=O)N3CCC[C@H]3CO)O[C@@]3(C(=O)N(Cc4cccc(N5C(=O)COc6ccccc65)c4)c4ccccc43)[C@@H]2C)cc1 | 0.819 | 0.198 | 1.01 | -2.42 | -4.37 | 4.27 | 1.86 (inactive) | -0.938 | 0.741 | -0.343 (inactive)
CCN1C(=O)[C@H]2[C@H]3[C@H](O)[C@H](O)CC(=NOC[C@@H](C)[C@H](OCc4ccccc4)C(C)C)[C@@H]3CC[C@H]2C1=O | -0.0364 | 0.387 | -0.755 | -1.76 | -1.24 | -1.39 | -2.19 (inactive) | -0.279 | -0.187 | -0.295 (inactive)
CCCCCCc1nc(CCCc2cc3c(c(CCCCCC)n2)[Si](C(C)C)(C(C)C)O[C@H]3c2ccccc2)cc2c1[Si](C(C)C)(C(C)C)O[C@H]2c1ccccc1 | 1.4 | -0.352 | -0.17 | -0.374 | -0.966 | 0.903 | 0.774 (inactive) | -0.308 | 0.396 | 1.09 (inactive)
CO[C@H]1O[C@H](CO)[C@@H](OC(=O)Nc2ccc(C#N)cc2)[C@H](OC(=O)c2cc3ccccc3[nH]2)[C@H]1OC(=O)c1cc2ccccc2[nH]1 | 2.71 | 0.221 | 0.837 | -2.28 | -0.909 | -1.55 | 0.53 (inactive) | -0.405 | -0.384 | -1.49 (inactive)
CN1C(=O)[C@@]2(CCC(=O)OC(C)(C)C)N=C(c3ccc(OCCCO)cc3)O[C@H]2c2ccccc21 | 0.575 | 1.36 | -0.614 | -1.85 | -3.45 | 0.543 | -0.207 (inactive) | -1.18 | -0.696 | -0.54 (inactive)
CC(=O)OC[C@H]1O[C@H](C#CCCCc2ccccc2)C=C[C@@H]1OC(C)=O | -0.442 | -0.0563 | -2.26 | -3.51 | -3.61 | -1.12 | 0.288 (inactive) | -0.861 | -2.26 | 0.899 (inactive)
O=C1O[C@@H](c2ccccc2)[C@@H](c2ccccc2)N2[C@@H](c3ccc(OCCO)cc3)[C@]3(C(=O)Nc4ccc(C#CCCO)cc43)[C@@H](C(=O)N3CCCCCCC3)[C@H]12 | 0.819 | 1.02 | 0.874 | 0.206 | 0.269 | 0.523 | -0.564 (inactive) | -0.974 | -0.399 | 0.932 (inactive)
COc1cccc([C@H]2Oc3ccc(OC)cc3C(=NOC(C)CN3CCCc4nc(C)c(C)cc43)[C@@H]2O)c1 (stereo not given in full) | -0.0217 | -0.529 | 0.778 | 0.296 | -0.627 | 0.0313 | -1.29 (inactive) | 0.239 | -0.947 | -0.455 (inactive)
CO[C@@H]1COC(=O)CC=C[C@@H](C)[C@@H]2C=C[C@H](O)[C@@H](COC(=O)CCC[C@H]1C)O2 | 0.438 | -0.717 | -0.101 | -0.567 | 0.403 | -0.016 | -0.546 (inactive) | -0.347 | -1.23 | -0.165 (inactive)
O=C(NN=C1C[C@@H](O)[C@@H](O)[C@@H]2[C@@H]3C(=O)N(c4cccc(Oc5ccccc5)c4)C(=O)[C@@H]3CC[C@@H]12)OCc1ccccc1 | 0.359 | 0.51 | -0.492 | -0.0408 | -0.238 | -0.659 | -0.0191 (inactive) | 0.682 | 0.615 | 0.413 (inactive)
CN1C(=O)C2C=CC(C(O)c3ccc(I)cc3)N(NC(=O)OC(C)(C)C)C2C1=O (stereo not given) | -0.872 | -0.692 | -1.28 | -0.0342 | -0.297 | -1.56 | -0.474 (inactive) | -0.698 | 0.804 | -0.312 (inactive)
